# PubChem BioAssay (NCI)
# The panel holds about 83,000 compounds, 20% with a hit somewhere; the sample as a whole holds those more often.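 Note: values are percent growth. 100 is the growth of untreated cells, values between 100 and 0 indicate rising inhibition; between -100 and 0 indicates cell death.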 Values without a mark were called inactive. Calls of active or inactive are those of the source. Rule for the calls: active = growth percent below 10; inactive = the rest.
# Tested on: HL-60(TB) leukemia
# Assay: NCI-60 one-dose screen, 48 h (100 = growth as untreated, 0 = no growth, -100 = all killed)
# Conditions: 10 µM unless noted
row,SMILES,growth
1,COc1ccc(-c2cc(C(=O)N=Nc3c(O)[nH]c4ccc(Cl)cc34)c3ccccc3n2)cc1,96%
2,COc1ccc(C(=O)COc2ccc(NC(=O)Nc3ccc(Cl)c(C(F)(F)F)c3)cc2)cc1,19%
3,N#Cc1cc(-c2ccc3ncnc(N4CCc5cc(F)c(Cl)cc54)c3c2)cnc1N,36.1%
4,C#CCNC(=O)CCC(=O)OC[C@]12CC[C@@H](C(=C)C)[C@@H]1C1CC[C@@H]3[C@@]4(C)CCCNC(C)(C)[C@@H]4CC[C@@]3(C)[C@]1(C)CC2 (some centres undefined),-39% (active)
5,COc1ccc(C(=O)/C=C/c2ccc(OC)c(OCc3ccccc3)c2)cc1OC,2.91% (active)
6,N#Cc1ccc(C(=O)CSc2nc3c(c(Nc4ccc(S(N)(=O)=O)cc4)n2)CCC3)cc1,101%
7,COc1cc(/C=N/NC(=O)c2ccc(OCc3nc4ccc(Cl)cc4[nH]3)cc2)cc(OC)c1OC,28.2%
8,COc1ccc2c(c1)c(-c1cc3nc(-c4cn(C)c5ncc(Br)cc45)cc(N)n3n1)cn2C,-59.7% (active)
9,Cc1ccc(S(=O)(=O)N(CCn2ccnc2[N+](=O)[O-])CCn2ccnc2[N+](=O)[O-])cc1,94.6%
10,CCCCSc1nc(Nc2ccc(S(N)(=O)=O)cc2)c(C#N)c(-c2cc(OC)c(OC)c(OC)c2)n1,-28% (active)
11,CC1(C)CC(=O)C2=C(C1)N(Cc1ccc(C(=O)O)cc1)C1=C(C(=O)CC(C)(C)C1)C2c1ccc(Cl)cc1,107%
12,Cc1nc2c(cnn2-c2ccccc2)c(=O)n1-c1ccc(NC(=O)c2ccc(F)cc2)cc1,42.5%
13,O=C(CSc1nnc(-c2c[nH]c3ccccc23)n1-c1ccccc1)Nc1ccc(C(=O)/C=C/c2cccc([N+](=O)[O-])c2)cc1,86.8%
14,C=C1CCC2C3(C)COC(c4ccccc4F)OC3CCC2(C)C1C/C=C1/C(=O)OCC1O (centres undefined),-0.649% (active)
15,O=C(c1ccc(O)cc1)C1[C@H](c2ccc(Br)cc2)[C@@H](c2ccccc2)NC12C(=O)Nc1ccc(Br)cc12 (some centres undefined),12.5%
16,CN(C)c1nc(NCCNS(=O)(=O)c2ccc(C3=Nc4c(N)nc(N)nc4NC(c4ccc(C(F)(F)F)cc4)C3)cc2)nc(Nc2ccc(F)cc2)n1 (centres undefined),-13.7% (active)
17,COc1ccc2cc([C@H](C)C(=O)N/N=C/c3ccc(Br)cc3)ccc2c1,91.3%

row,SMILES,growth
1,COc1ccc(/C=C/C(=O)c2ccc(NC(=O)CN3C(=O)NC(C)(c4ccccc4)C3=O)cc2)cc1 (centres undefined),67.3%
2,Cc1ccc2c(N)c(C(=O)Nc3ccc(-c4ccccc4)cc3)sc2n1,38.7%
3,O=C(c1ccccc1)c1ccc2nc(-c3cccc(Cl)c3)[nH]c2c1,97.6%
4,O=c1[nH]c2ccccc2cc1CSc1ccc(Nc2nccc(-c3ccc(C(F)(F)F)cc3)n2)cc1,69.5%
5,COc1ccc(OC)c(/C=N/NC(=O)c2ccc3nc(-c4ccc(Cl)cc4)[nH]c3c2)c1,87.1%
6,COc1ccc(/C=C/c2n(Cc3ccc4ccccc4c3)c3ccccc3[n+]2Cc2ccc3ccccc3c2)cc1,-5.59% (active)
7,c1ccc(-c2csc(Nc3cccc(Nc4nc(-c5ccccc5)cs4)c3)n2)cc1,65.9%
8,O=C(N/N=C/c1ccc(B(O)O)s1)c1[nH]c2ccc(Br)cc2c1-c1ccccc1,-18.2% (active)
9,COc1ccc(-c2ccc(/C=N/NC(=O)c3[nH]c4ccc(Br)cc4c3-c3ccccc3)s2)cc1,95.6%
10,Cc1ccc(-n2c(-c3cc4ccccc4nc3Cl)noc2=O)cc1,85.1%
11,O=CNc1cccc(-n2cnc3cc(-c4ccc(O)cc4)ccc32)c1,8.14% (active)
12,CSc1ccccc1NC(=O)c1ccc2nn(/C(C#N)=C/c3ccccn3)nc2c1,-12.8% (active)
13,Nc1ccc(-c2ccc3ncnc(N4CCc5cc(F)c(Cl)cc54)c3c2)cn1,22.8%
14,CC(C)CSc1nc(NCCc2c[nH]c3ccccc23)c(C#N)c(-c2ccc(Cl)cc2)n1,47.5%
15,CCC(C)(C)c1ccc(OCCCCCCN2CCN(c3ccncc3)CC2)cc1,-62.2% (active)
16,COC(=O)c1ccc(-c2c(-c3ccccc3)c(F)c3oc(C(=O)OC)c(N)c3c2-c2ccccc2)cc1,105%
17,CS(=O)(=O)Nc1ccc(-c2ccc3c(c2)ncn3-c2ccc(NC(=O)Nc3ccc(Cl)c(C(F)(F)F)c3)cc2)cc1,-42.4% (active)
